Article PMC7862700, “An all-to-all approach to the identification of sequence-specific readers for epigenetic DNA modifications on cytosine”

Legend:
Assay in all cases: DAPPL (digital affinity profiling via proximity ligation, sequencing); 10 mM Tris-HCl pH 7.5, 50 mM NaCl, 1 mM DTT, 4% glycerol, room temperature, 30 min; GST-TFs on glutathione beads, 16-mer random dsDNA library, 0.1% formaldehyde crosslink after washing; high values mean tight binding
Settings in all cases: protein: recombinant; tags: N-terminal GST; dsDNA, one strand shown
ETV2 = biological target: T1, ETV2 (Homo sapiens, UniProt O00321 1-342)
T1 sequence: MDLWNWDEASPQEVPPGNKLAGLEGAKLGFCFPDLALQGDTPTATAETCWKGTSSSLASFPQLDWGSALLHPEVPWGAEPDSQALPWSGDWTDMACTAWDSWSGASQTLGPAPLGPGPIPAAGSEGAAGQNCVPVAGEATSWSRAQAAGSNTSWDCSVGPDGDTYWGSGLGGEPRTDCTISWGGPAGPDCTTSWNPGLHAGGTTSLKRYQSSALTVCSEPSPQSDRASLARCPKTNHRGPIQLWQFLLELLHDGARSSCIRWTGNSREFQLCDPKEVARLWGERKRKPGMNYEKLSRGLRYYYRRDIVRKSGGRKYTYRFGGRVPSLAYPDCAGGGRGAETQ
How it was run: (§1)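 Sequencing on an Illumina NextSeq500 followed washing, crosslinking with 0.1% formaldehyde, proximity ligation (BsaI/T4 ligase, 1 h, 37 °C) and PCR amplification of pools that had been incubated for 30 min at room temperature with 200 nmole of a random double-stranded 16-mer DNA library in Tris/NaCl/DTT/glycerol buffer. Each pool held DNA-barcoded human transcription factors, expressed in yeast as GST fusions and captured on glutathione beads, plus a tag-only sample. Binding signal is a hexamer's read frequency for a factor divided by its frequency in the tag-only sample.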

CRX = CRX (Homo sapiens, UniProt O43186 1-299)
How it was run: as §1

ETV1 = ETV1 (Homo sapiens, UniProt P50549 1-477)
How it was run: as §1

ERF = biological target: T2, ERF (Homo sapiens, UniProt P50548 1-548)
T2 sequence: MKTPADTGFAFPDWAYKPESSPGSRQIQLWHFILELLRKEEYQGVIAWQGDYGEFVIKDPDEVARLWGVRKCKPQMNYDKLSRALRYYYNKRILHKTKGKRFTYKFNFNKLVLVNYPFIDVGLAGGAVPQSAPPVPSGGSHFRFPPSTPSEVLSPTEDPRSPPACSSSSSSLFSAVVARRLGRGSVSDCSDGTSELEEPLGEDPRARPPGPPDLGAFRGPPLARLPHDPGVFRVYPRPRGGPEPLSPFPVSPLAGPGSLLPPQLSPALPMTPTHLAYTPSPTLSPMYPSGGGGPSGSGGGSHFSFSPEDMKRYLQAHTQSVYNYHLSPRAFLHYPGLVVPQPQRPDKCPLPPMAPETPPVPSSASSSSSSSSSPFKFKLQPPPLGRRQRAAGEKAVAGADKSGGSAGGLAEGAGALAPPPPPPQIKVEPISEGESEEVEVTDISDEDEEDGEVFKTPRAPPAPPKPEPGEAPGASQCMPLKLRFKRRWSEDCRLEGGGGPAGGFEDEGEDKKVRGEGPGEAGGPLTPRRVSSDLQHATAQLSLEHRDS
How it was run: as §1

ETV3L = biological target: T3, ETV3L (Homo sapiens, UniProt Q6ZN32 1-361)
T3 sequence: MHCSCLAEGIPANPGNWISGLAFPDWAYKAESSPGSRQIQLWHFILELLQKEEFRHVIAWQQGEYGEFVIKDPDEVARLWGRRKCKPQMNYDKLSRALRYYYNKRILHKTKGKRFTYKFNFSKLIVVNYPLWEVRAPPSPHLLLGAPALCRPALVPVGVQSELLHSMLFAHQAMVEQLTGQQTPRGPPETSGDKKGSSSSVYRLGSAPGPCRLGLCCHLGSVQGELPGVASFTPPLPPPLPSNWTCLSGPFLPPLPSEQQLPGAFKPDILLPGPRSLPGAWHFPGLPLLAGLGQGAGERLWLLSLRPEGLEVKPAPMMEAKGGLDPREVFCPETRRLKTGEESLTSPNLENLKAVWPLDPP
How it was run: as §1

SPDEF = biological target: T4, SPDEF (Homo sapiens, UniProt O95238 1-335)
T4 sequence: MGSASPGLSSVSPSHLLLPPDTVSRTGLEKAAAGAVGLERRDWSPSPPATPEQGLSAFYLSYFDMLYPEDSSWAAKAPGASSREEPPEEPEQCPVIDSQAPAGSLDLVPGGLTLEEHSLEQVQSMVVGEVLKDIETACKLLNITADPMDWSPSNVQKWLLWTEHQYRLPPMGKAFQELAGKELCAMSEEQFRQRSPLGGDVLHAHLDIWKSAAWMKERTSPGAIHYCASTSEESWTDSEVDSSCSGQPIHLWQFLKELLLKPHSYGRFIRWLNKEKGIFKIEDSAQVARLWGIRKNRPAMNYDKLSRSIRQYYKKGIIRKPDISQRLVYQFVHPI
How it was run: as §1

ETV7 = biological target: T5, ETV7 (Homo sapiens, UniProt Q9Y603 1-341)
T5 sequence: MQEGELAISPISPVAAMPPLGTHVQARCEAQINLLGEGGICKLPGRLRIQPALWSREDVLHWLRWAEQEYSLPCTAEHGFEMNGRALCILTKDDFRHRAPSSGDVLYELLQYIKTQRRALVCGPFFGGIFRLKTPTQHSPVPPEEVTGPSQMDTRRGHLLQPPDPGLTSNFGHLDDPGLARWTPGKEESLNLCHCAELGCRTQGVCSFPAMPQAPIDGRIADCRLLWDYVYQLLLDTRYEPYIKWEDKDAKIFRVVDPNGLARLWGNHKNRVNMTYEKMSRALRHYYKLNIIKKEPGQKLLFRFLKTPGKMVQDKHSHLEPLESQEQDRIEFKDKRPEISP
How it was run: as §1

ETV3 = biological target: T6, ETV3 (Homo sapiens, UniProt P41162-2 1-143)
T6 sequence: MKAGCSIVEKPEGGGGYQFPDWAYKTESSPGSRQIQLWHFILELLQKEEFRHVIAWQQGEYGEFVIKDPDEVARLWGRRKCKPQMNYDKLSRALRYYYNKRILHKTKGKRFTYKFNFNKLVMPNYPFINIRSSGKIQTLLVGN
How it was run: as §1

ETV6 = ETV6 (Homo sapiens, UniProt P41212 1-452)
How it was run: as §1

Chain of CRX (O43186 whole entry): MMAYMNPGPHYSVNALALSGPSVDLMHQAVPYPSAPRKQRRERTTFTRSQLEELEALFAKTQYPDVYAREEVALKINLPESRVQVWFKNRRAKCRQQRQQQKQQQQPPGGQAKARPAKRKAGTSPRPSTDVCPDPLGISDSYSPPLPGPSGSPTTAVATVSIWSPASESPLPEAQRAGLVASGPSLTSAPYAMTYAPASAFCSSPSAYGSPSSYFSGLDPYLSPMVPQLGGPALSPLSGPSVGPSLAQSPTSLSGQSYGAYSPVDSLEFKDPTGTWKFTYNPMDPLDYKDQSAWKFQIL
Chain of ETV6 (P41212 whole entry): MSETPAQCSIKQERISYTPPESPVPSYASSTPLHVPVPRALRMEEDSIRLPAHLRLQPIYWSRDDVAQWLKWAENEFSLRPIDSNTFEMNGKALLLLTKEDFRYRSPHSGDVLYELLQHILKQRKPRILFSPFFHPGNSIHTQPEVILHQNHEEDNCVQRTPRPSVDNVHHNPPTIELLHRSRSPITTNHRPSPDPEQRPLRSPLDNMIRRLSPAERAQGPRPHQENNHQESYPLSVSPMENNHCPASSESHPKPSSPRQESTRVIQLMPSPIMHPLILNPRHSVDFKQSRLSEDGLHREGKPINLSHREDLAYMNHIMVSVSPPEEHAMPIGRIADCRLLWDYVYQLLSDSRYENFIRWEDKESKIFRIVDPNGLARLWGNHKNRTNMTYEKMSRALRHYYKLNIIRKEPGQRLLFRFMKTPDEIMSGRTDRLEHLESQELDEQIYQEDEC
Chain of ETV1 (P50549 whole entry): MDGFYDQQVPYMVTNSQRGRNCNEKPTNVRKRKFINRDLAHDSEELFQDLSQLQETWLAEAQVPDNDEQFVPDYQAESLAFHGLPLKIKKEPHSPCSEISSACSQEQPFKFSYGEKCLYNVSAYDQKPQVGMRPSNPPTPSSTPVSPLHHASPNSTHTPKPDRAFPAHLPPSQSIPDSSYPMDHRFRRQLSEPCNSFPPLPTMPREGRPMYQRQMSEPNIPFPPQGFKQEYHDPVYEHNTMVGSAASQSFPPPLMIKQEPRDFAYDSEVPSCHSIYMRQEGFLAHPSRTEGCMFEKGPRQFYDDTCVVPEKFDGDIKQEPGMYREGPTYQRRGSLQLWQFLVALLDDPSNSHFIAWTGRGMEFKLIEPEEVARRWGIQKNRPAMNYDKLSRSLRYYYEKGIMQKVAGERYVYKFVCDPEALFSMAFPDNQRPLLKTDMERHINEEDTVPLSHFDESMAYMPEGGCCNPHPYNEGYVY

With AGAACA the binding signal (ETV2) was 1.03 fold enrichment (6-mer frequency, TF over GST control), the binding signal (CRX) was 1.22 fold enrichment (6-mer frequency, TF over GST control) and the binding signal (ETV1) was 1.02 fold enrichment (6-mer frequency, TF over GST control). The binding signal (ERF) was 1.07 fold enrichment (6-mer frequency, TF over GST control), the binding signal (ETV3L) was 1.01 fold enrichment (6-mer frequency, TF over GST control) and the binding signal (SPDEF) was 1.03 fold enrichment (6-mer frequency, TF over GST control). For the same sequence, the binding signal (ETV7) was 1.07 fold enrichment (6-mer frequency, TF over GST control), the binding signal (ETV3) was 1.07 fold enrichment (6-mer frequency, TF over GST control) and the binding signal (ETV6) was 1.08 fold enrichment (6-mer frequency, TF over GST control).
